Test results reported in PubChem BioAssay (Tox21).
Inconclusive results are not listed. The source made the active and inactive calls. Unless noted, calls follow the shape of the dose curve; as a rule, active = well fitted curve in the direction sought with a large enough effect in the repeat runs; inconclusive = weak or mixed curves; inactive = no such curve, though single readings can be large; an effect the other way counts as inactive or inconclusive.

Tests used:
[1] = A CellTox Green Cytotoxicity Assay to monitor cytotoxicity in HEK293 cells - 32 hour (AID 1224881); also: nearly all actives have a fitted effect of over 40% in size; also: potency is read from the fitted curve at half-maximal effect
Outline: (§1)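 HEK293 cells, 600/well, were preincubated 5 hours and then exposed to compounds at 37 C for up to 40 hours. A cell-impermeant cyanine dye staining dead-cell DNA was read by fluorescence at 0, 8, 16, 24, 32 and 40 h time points.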

[2] = A CellTox Green Cytotoxicity Assay to monitor cytotoxicity in HepG2 cells - 32 hour (AID 1224883); also: nearly all actives have a fitted effect of over 50% in size; also: potency is read from the fitted curve at half-maximal effect
Outline: (§2)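 HepG2 cells, 600/well, preincubated 5 h with CellTox Green dye, then exposed to Tox21 compounds in DMSO at 37 C for up to 40 h. Dead-cell DNA fluorescence read at the indicated time point.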

[3] = A CellTox Green Cytotoxicity Assay to monitor cytotoxicity in HEK293 cells - 8 hour (AID 1224884); also: nearly all actives have a fitted effect of over 35% in size; also: potency is read from the fitted curve at half-maximal effect
Outline: as §1

[4] = qHTS RealTime-Glo MT Cell Viability Assay in HepG2 cells - 16 hour (AID 1224885); also: nearly all actives have a fitted effect of over 50% in size; also: potency is read from the fitted curve at half-maximal effect
Outline: (§3)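 Tox21 10K library screened in qHTS format on HepG2 cells carrying RealTime-Glo reagents. Compounds were added after a 5 h preincubation, and the luminescent signal from continuous culture was measured repeatedly during 40 h treatment.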

[5] = qHTS RealTime-Glo MT Cell Viability Assay in HEK293 cells - 24 hour (AID 1224886); also: nearly all actives have a fitted effect of over 50% in size; also: potency is read from the fitted curve at half-maximal effect; as to activity change, negative = cytotoxicity: top concentration of the series differs between compounds
Outline: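 Luminescence generated by NanoLuc from substrate produced by living HEK293 cells served as the viability signal. Each value reflects the reading at its stated time point during continuous 40 h compound exposure at 37 C.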

[6] = qHTS RealTime-Glo MT Cell Viability Assay in HEK293 cells - 8 hour (AID 1224887); also: nearly all actives have a fitted effect of over 50% in size; also: potency is read from the fitted curve at half-maximal effect; as to activity change, negative = cytotoxicity: top concentration of the series differs between compounds
Outline: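 600 cells/well were plated with the nonlytic NanoLuc/prosubstrate reagent, pre-incubated 5 h, then given 23 nL of compound in DMSO. Incubation at 37 C for 40 h, with luminescence from viable-cell-reduced substrate read repeatedly from 0 h.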

[7] = A CellTox Green Cytotoxicity Assay to monitor cytotoxicity in HEK293 cells - 16 hour (AID 1224888); also: nearly all actives have a fitted effect of over 35% in size; also: potency is read from the fitted curve at half-maximal effect
Outline: as §1

[8] = qHTS assay to identify small molecule antagonists of the estrogen receptor alpha (ER-alpha) signaling pathway using the BG1 cell line in the presence of 0.1 nM 17-beta-estradiol - cell viability counter screen (AID 1259241); also: nearly all actives have a fitted effect of over 40% in size
Outline: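 VM7Luc4E2 cells (endogenous ER-alpha, 4×ERE-luciferase), hormone-starved 5 days in charcoal-stripped FBS, were treated with compounds plus 0.1 nM 17beta-estradiol for 22 hr at 37C; viability read in same wells as CellTiter-Fluor live-cell protease fluorescence.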

[9] = qHTS assay to identify small molecule antagonists of the androgen receptor (AR) signaling pathway using the MDA cell line in the presence of 0.5 nM R1881 - cell viability counter screen (AID 1259242); also: nearly all actives have a fitted effect of over 45% in size; also: potency is read from the fitted curve at half-maximal effect
Outline: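 MDA-kb2 cells (MMTV-luciferase, AR/GR responsive) were treated with compounds plus 0.5 nM R1881 (final) for 16 hr at 37C, 0% CO2. Viability was then read in the same wells as live-cell protease fluorescence (CellTiter-Fluor, 30 min).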

[10] = target: Androgen receptor (Homo sapiens) (UniProt P10275); test: qHTS assay to identify small molecule antagonists of the androgen receptor (AR) signaling pathway using the MDA cell line in the presence of 0.5 nM R1881 (AID 1259243); also: nearly all actives have a fitted effect of over 50% in size; also: potency is read from the fitted curve at half-maximal effect
Androgen receptor (Homo sapiens), sequence (P10275 whole entry, looked up): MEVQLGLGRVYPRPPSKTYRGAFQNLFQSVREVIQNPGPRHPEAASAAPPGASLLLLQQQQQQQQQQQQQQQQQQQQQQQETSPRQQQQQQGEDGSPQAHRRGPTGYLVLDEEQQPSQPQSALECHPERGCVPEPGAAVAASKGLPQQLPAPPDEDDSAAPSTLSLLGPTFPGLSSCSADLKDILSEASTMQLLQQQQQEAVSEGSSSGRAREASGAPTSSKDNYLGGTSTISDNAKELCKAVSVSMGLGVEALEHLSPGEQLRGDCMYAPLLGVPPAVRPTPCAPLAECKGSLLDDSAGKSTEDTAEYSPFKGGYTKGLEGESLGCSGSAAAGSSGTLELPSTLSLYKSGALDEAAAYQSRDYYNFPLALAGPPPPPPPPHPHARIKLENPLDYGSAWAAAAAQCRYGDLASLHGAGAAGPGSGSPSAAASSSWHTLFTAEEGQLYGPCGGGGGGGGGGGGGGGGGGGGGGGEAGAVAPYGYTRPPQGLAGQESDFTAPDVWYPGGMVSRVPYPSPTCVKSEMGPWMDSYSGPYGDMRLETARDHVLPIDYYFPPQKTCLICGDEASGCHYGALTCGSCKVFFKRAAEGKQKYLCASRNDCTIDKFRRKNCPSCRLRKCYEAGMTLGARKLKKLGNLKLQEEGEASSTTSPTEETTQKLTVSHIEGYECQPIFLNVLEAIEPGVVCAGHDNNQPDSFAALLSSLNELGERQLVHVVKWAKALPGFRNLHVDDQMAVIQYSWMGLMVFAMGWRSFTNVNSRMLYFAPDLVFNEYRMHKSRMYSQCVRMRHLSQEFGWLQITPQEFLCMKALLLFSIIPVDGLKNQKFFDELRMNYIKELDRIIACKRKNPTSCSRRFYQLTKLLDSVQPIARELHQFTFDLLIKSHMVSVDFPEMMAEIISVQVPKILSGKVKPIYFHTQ
Outline: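 MDA-kb2 cells (MMTV-luciferase, responsive to AR and GR) at 3,000/well, rested 5 h at 37C, 0% CO2, then given compounds plus 0.5 nM R1881 (final) for 16 hr. Luciferase read with ONE-Glo after 30 min at room temperature.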

[11] = target: Estrogen receptor (Homo sapiens) (UniProt P03372); test: qHTS assay to identify small molecule antagonists of the estrogen receptor alpha (ER-alpha) signaling pathway using the BG1 cell line in the presence of 0.1 nM 17-beta-estradiol (AID 1259244); also: nearly all actives have a fitted effect of over 50% in size
Estrogen receptor (Homo sapiens), sequence (P03372 whole entry, looked up): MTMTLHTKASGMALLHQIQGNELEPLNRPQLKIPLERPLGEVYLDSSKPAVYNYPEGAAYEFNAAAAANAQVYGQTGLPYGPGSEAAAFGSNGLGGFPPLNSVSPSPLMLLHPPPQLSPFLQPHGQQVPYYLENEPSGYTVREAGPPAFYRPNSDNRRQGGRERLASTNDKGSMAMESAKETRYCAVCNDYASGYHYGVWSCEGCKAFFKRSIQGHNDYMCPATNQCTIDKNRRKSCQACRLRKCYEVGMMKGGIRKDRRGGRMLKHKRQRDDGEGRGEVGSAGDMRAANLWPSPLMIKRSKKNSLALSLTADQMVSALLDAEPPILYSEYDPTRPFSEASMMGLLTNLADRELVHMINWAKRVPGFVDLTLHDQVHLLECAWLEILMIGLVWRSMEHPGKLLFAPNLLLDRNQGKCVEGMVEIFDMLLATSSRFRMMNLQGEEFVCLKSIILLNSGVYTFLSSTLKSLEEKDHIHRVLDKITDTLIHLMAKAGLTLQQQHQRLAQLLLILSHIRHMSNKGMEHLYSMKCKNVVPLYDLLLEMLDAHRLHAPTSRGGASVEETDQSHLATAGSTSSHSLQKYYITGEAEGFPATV
Outline: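 VM7Luc4E2 cells (endogenous full-length ER-alpha, 4×ERE-luciferase), kept 5 days in phenol red-free, charcoal-stripped FBS medium; 4,000 cells/well. Compounds added with 0.1 nM (final) 17beta-estradiol, 22 hr at 37C; luminescence read with ONE-Glo after 30 min.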

[12] = qHTS assay to identify small molecule phospholipidosis (PLD) inducers (AID 1259344; active = well fitted curve in the direction sought with a large enough effect; an effect the other way counts as inactive or inconclusive; also: potency is read from the fitted curve at half-maximal effect)
Outline: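 HepG2 cells on collagen I, attached 4 h at 37 C, were co-treated with compound and LipidTOX Red dye for 24 h at 37 C, then fixed with paraformaldehyde plus Hoechst 33342 and imaged by high-content microscopy for phospholipid accumulation.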

[13] = qHTS assay to identify small molecule HDAC inhibitors (AID 1259364); also: top concentration of the series differs between compounds; nearly all actives have a fitted effect of over 45% in size
Outline: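 Wild-type HCT-116 cells, plated overnight at 37 C, exposed to compounds 2 hr at 37 C; luminogenic HDAC-Glo substrate then added 30 min at room temperature. Luminescence reports relative endogenous class I/II HDAC activity.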

[14] = qHTS assay to identify small molecule HDAC inhibitors - cell viability counter screen (AID 1259365)
Outline: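 Wild-type HCT-116 cells were seeded at 1,500 per well, incubated overnight at 37 C, then exposed to compounds in DMSO for 2hr. Viability was read by CellTiter-Glo luminescence after 30min at room temperature.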

[15] = qHTS assay to identify small molecule agonists of the sonic hedgehog signaling (Shh) pathway - cell viability counter screen (AID 1259366); also: nearly all actives have a fitted effect of over 50% in size
Outline: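 NIH/3T3-derived 3T3 Gli1-Luc cells (stable Gli1-responsive firefly luciferase reporter) were seeded, rested 4 hr at 37 C/5% CO2, then exposed to compounds in DMSO for 24 hr; viability was read by CellTiter-Fluor fluorescence in the same wells.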

[16] = qHTS assay to identify small molecule antagonists of the sonic hedgehog signaling (Shh) pathway - cell viability counter screen (AID 1259367); also: nearly all actives have a fitted effect of over 55% in size
Outline: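 NIH/3T3-derived Gli1-Luc reporter cells (2,000 per well) rested 4 hr at 37 C, then received DMSO compounds plus conditioned medium. After 23 hr of treatment, CellTiter-Fluor was added for 1 hr at 37C and fluorescence read.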

[17] = A CellTox Green Cytotoxicity Assay to monitor cytotoxicity in HepG2 cells - 0 hour (AID 1224882); also: nearly all actives have a fitted effect of over 35% in size; also: potency is read from the fitted curve at half-maximal effect
Outline: as §2

[18] = qHTS RealTime-Glo MT Cell Viability Assay in HepG2 cells - 0 hour (AID 1224889); also: nearly all actives have a fitted effect of over 50% in size; also: potency is read from the fitted curve at half-maximal effect
Outline: as §3

[19] = A CellTox Green Cytotoxicity Assay to monitor cytotoxicity in HepG2 cells - 8 hour (AID 1224890); also: nearly all actives have a fitted effect of over 45% in size; also: potency is read from the fitted curve at half-maximal effect
Outline: as §2

[20] = qHTS assay to identify small molecule agonists of the sonic hedgehog signaling (Shh) pathway (AID 1259368; calls by dose curve; also: series mostly up to about 92 µM; nearly all actives have a fitted effect of over 15% in size)
Outline: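 NIH/3T3-derived 3T3Gli1-Luc cells with stably integrated Gli1-driven firefly luciferase, 2,000 cells/well, compounds added after 4 hr. Incubated 24 hr at 37C, 5% CO2; luminescence read after 30 min with luciferase reagent at room temperature.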
% is scaled to controls: 0 for no effect and ±100 for the full control effect.

CCOc1ccc2ccccc2c1C(=O)N[C@@H]1C(=O)N2[C@@H]1SC(C)(C)[C@@H]2C(=O)O
inactive: Potency [1] | Potency [2] | Potency [3] | Potency [4] | Potency [5] | Potency [6] | Potency [7] | Potency [8] | Potency [9] | Potency [10] | Potency [11] | Potency [12] | Potency [13] | Potency [14] | Potency [15] | Potency [16]

CN1CCCCC1CCN1c2ccccc2Sc2ccc(S(C)=O)cc21 (stereo not given)
inactive: Potency [1] | Potency [17] | Potency [3] | Potency [6] | Potency [7] | Potency [18] | Potency [19] | Potency [8] | Potency [9] | Potency [11] | Potency [12] | Potency [13] | Potency [14]

C#C[C@]1(OC(C)=O)CC[C@H]2[C@@H]3CCC4=C[C@@H](OC(C)=O)CC[C@@H]4[C@H]3CC[C@@]21C
active: Potency [5] 21.3 µM | Potency [12] 10 µM
inactive: Potency [17] | Potency [2] | Potency [3] | Potency [4] | Potency [7] | Potency [18] | Potency [19] | Potency [8] | Potency [9] | Potency [13] | Potency [15] | Potency [16]

CCCCCCCCCCCC(=O)OCC(C)OC(=O)CCCCC(=O)O (stereo not given)
inactive: Potency [17] | Potency [2] | Potency [3] | Potency [4] | Potency [5] | Potency [6] | Potency [7] | Potency [18] | Potency [19] | Potency [8] | Potency [9] | Potency [11] | Potency [13] | Potency [14] | Potency [15] | Potency [16] | Potency [20]

Cc1cc(C(C)(C)C)cc(C)c1CC1=NCCN1
inactive: Potency [17] | Potency [2] | Potency [3] | Potency [4] | Potency [5] | Potency [6] | Potency [7] | Potency [18] | Potency [19] | Potency [8] | Potency [9] | Potency [11] | Potency [12] | Potency [13] | Potency [14] | Potency [15] | Potency [16] | Potency [20]

Cc1nc(-c2ccc(Cl)cc2)oc1COC(C)(C)C(=O)O
inactive: Potency [17] | Potency [2] | Potency [3] | Potency [4] | Potency [5] | Potency [6] | Potency [7] | Potency [18] | Potency [19] | Potency [8] | Potency [9] | Potency [12] | Potency [13] | Potency [15] | Potency [20]

O[C@@H]([C@H](O)[C@H](O)CBr)[C@H](O)CBr
inactive: Potency [17] | Potency [2] | Potency [3] | Potency [4] | Potency [5] | Potency [6] | Potency [7] | Potency [18] | Potency [19] | Potency [8] | Potency [9] | Potency [11] | Potency [12] | Potency [13] | Potency [14] | Potency [15] | Potency [20]

Cc1c(C)c([N+](=O)[O-])c(C(C)(C)C)c([N+](=O)[O-])c1C
inactive: Potency [17] | Potency [2] | Potency [3] | Potency [4] | Potency [5] | Potency [6] | Potency [7] | Potency [18] | Potency [19] | Potency [8] | Potency [9] | Potency [11] | Potency [13] | Potency [14] | Potency [15] | Potency [16] | Potency [20]

CCCCCCCC/C=C\CCCCCCCCN
active: Potency [1] 23.9 µM | Potency [4] 23.9 µM | Potency [5] 21.3 µM | Potency [6] 23.9 µM | Potency [7] 23.9 µM
inactive: Potency [17] | Potency [18] | Potency [8] | Potency [9] | Potency [11] | Potency [12] | Potency [13] | Potency [14] | Potency [15] | Potency [20]

COc1cc2nc(N3CCN(C(=O)c4ccco4)CC3)nc(N)c2cc1OC
active: Potency [2] 10.4 µM
inactive: cytotoxicity increase [1] 43.4% [at 15.8 µM] | cytotoxicity increase [3] -2.23% [at 15.8 µM] | activity change, negative = cytotoxic [4] -15.2% [at 15.8 µM] | activity change, negative = cytotoxicity [5] -15.4% [at 15.8 µM] | activity change, negative = cytotoxicity [6] -21.9% [at 15.8 µM] | activity change [7] 1.13% [at 15.8 µM, stronger effect = higher value] | activity change, negative = cytotoxicity [18] 8.34% [at 15.8 µM] | activity change, negative = cytotoxicity [8] 2.36% [at 19 µM] | activity change, negative = inhibition [11] -15.5% [at 19 µM] | Potency [12] | activity change, negative = cytotoxicity [14] -0.972% [at 19 µM] | viability change, negative = cytotoxic [16] -24.8% [at 19 µM] | activity change [20] -4.98% [at 18.9 µM, stronger effect = higher value]

CCCCC(CC)CN1CN(CC(CC)CCCC)CC(C)(N)C1 (stereo not given)
active: Potency [2] 19 µM | Potency [3] 15.1 µM | Potency [4] 19 µM | Potency [5] 8.49 µM | Potency [6] 10.7 µM | Potency [7] 13.4 µM | Potency [19] 21.3 µM | Potency [9] 26.6 µM | Potency [10] 26.6 µM
inactive: Potency [17] | Potency [8] | Potency [11] | Potency [12] | Potency [13] | Potency [14] | Potency [16] | Potency [20]

CCCC(=O)OCOC(=O)C1=C(C)NC(C)=C(C(=O)OC)C1c1cccc(Cl)c1Cl (stereo not given)
active: Potency [18] 10.7 µM
inactive: Potency [17] | Potency [2] | Potency [3] | Potency [4] | Potency [5] | Potency [6] | Potency [7] | Potency [19] | Potency [8] | Potency [9] | Potency [11] | Potency [13] | Potency [14] | Potency [15] | Potency [20]

O=C(O)CN(CCN(CC(=O)O)CC(=O)O)CC(=O)O
inactive: activity change, negative = cytotoxic [4] -5.14% [at 2.72 µM] | activity change, negative = cytotoxicity [5] 5.68% [at 2.72 µM] | activity change, negative = cytotoxicity [6] -1.21% [at 2.72 µM] | activity change, negative = cytotoxicity [18] -5.49% [at 2.72 µM] | activity change, negative = cytotoxicity [8] -6% [at 3.27 µM] | viability change, negative = cytotoxic [9] 4.5% [at 3.26 µM] | Potency [12] | activity change, negative = inhibition [13] 2.84% [at 3.27 µM] | activity change, negative = cytotoxicity [14] 0.173% [at 3.27 µM] | viability change, negative = cytotoxic [15] 3.2% [at 3.27 µM] | viability change, negative = cytotoxic [16] -2.72% [at 3.27 µM]
active: Potency [17] 1.74 µM | Potency [2] 1.74 µM | Potency [3] 1.96 µM | Potency [7] 1.96 µM | Potency [19] 1.74 µM
